Source: PubChem BioAssay AID493191 (Broad Institute, 2011)
In all, about 1,300 compounds went through this assay and about 330 (25%) were called active. Not all results are given here. Results with a measured potency or affinity are listed apart. A number with no mark means an inactive call. The rule behind the calls is not given here.

Assay: growth inhibition of MALME3 cells – cell-based, CellTiter-Glo, cherry-picked, orthogonal assay for MITF inhibitor project, dose response (AID 493191)
Details: MALME3 melanoma viability, CellTiter-Glo luminescence, 24 h; series mostly up to 35 µM; activity change, negative = inhibition: at the top concentration

Row | Compound | activity change, negative = inhibition
1 | CC(=O)c1cccc(Nc2nc(-c3cccnc3)cs2)c1 | -5.43%
2 | CCOc1cc(/C=C\[N+](=O)[O-])ccc1OCC(=O)N1CCOCC1 | -26.9%
3 | C/C(=N/Nc1nc(C)c(C)s1)c1cccc([N+](=O)[O-])c1 | -0.825%
4 | CCOc1ccccc1NC(=O)C1C2CCC(O2)C1C(=O)O (configuration not stated) | 22.9%
5 | Cc1cc(/C(N)=N/OC(=O)Nc2ccc(Cl)cc2)no1 | 0.994%
6 | COc1ccccc1/C=C/C=N/NC(=O)c1cccs1 | 9.36%
7 | Cc1ccccc1OCC(=O)Nc1cccc(C(=O)O)c1 | 6.99%
8 | COc1ccc(NC(=O)c2cc3ccccc3oc2=O)c(OC)c1 | -10.4%
9 | COc1cccc(/C=N/NC(=O)c2cccs2)c1 | 4.46%
10 | COc1ccc(-c2noc(-c3cccs3)n2)cc1OC | 3.3%
11 | N#CCSc1nc2ccccc2c2nc3ccccc3n12 | -38.1%
12 | CC1(C)CC(=O)c2cnc(N3CCc4ccccc43)nc2C1 | 5.14%
13 | Cc1cc(C(=O)CSc2nnc3ccccn23)c(C)n1-c1ccccc1 | -10.4%
14 | COc1ccccc1N(C(=O)CCl)c1cn(C(C)=O)c2ccccc12 | -13.6%
15 | Cn1cc(C(=O)CCl)c2ccccc21 | -33.3%
16 | Cc1ccc2c(C(=O)CCl)c(C)[nH]c2c1 | -26.6%
17 | O=C(Nc1ccc(OC(F)(F)F)cc1)c1[nH]ncc1[N+](=O)[O-] | -0.947%
18 | COC(=O)c1c(C)[nH]c(/C=N/Nc2ccccc2)c1C | -7.12%
19 | COCc1nc(-c2ccc(-c3ccccc3)nc2OC)no1 | 12.8%
20 | C/C(=N\Nc1nccnc1Cl)c1ccc(O)c(C)c1 | -5.53%
21 | Nc1ccc2c(c1)OC1(CCCC1)O2 | 4.5%
22 | COc1cc(OC)cc(-c2oc(=O)c3cc(OC)c(OC)cc3c2C(F)(F)F)c1 | 6.56%
23 | COc1c(C)cccc1C(=O)Nc1ccc(N2CCN(S(C)(=O)=O)CC2)cc1 | 2.37%
24 | CC(C)(C)c1ccc(C(=O)Nc2ccc(CC(=O)O)cc2)o1 | -8.99%
25 | CC1CCN(c2ccc(NC(=O)c3cccnc3)cc2)CC1 | 2.45%
26 | CN1CCN(c2ccc(NC(=S)NC(=O)c3cccc4ccccc34)cc2)CC1 | -22.1%

Row | Compound | activity change, negative = inhibition
27 | CCCCOC(=O)Nc1ccc2c(C)cc(=O)oc2c1 | -7.25%
28 | CC(C)N=C(NS(=O)(=O)c1ccccc1)C(Cl)(Cl)Cl | -23.1%
29 | CC(=O)Oc1ccc(C)cc1-n1nc2ccccc2n1 | -8.62%
30 | NC(=O)c1ccccc1NC(=O)/C=C/c1cccc(Cl)c1 | 3.67%
31 | Nc1ccc(-c2ncc(-c3ccccc3)o2)cc1 | 8.17%
32 | N#C/C(=C\c1c[nH]c2ccccc12)C(=O)NC1CC1 | 8.25%
33 | Cc1ccc(NC(=O)c2cc3cccc([N+](=O)[O-])c3[nH]2)cc1 | -4.99%
34 | ClC1(Cl)CC1CSc1nnc(-c2ccncc2)o1 (configuration not stated) | -0.215%
35 | COc1cc(SC)ccc1C(=O)Nc1ccc(Br)cn1 | -19.4%
36 | COc1ccc(-n2ncc3c(N4CCCCC4)ncnc32)cc1 | -26.4%
37 | Cc1ccc(C(=O)c2coc3ccc(O)c(Cl)c23)cc1 | -7.8%
38 | COc1cccc(-c2ccc3c(N)c(C(=O)NC4CC4)sc3n2)c1 | 6.5%
39 | O=S(=O)(CC(CN1CCCCC1)N1CCCCC1)c1ccc2ccccc2c1 (configuration not stated) | -17%
40 | Cc1ccc(S(=O)(=O)CC(CN2CCCCC2)N2CCCCC2)cc1 (configuration not stated) | 6.97%
41 | C=CCC(Nc1ccccc1)C12C=CC(O1)C(C(=O)OC)=C2C(=O)OC (configuration not stated) | -24.4%
42 | Cc1ccc(C)c(-n2c3nc(=O)[nH]c(=O)c-3cc3cc([N+](=O)[O-])ccc32)c1 | 11.9%
43 | COc1ccc(C2C(C#N)=C(N)Oc3c2oc(CO)cc3=O)cc1 (configuration not stated) | -3.32%
44 | Cc1ccc(NC(=O)Cc2noc3ccccc23)cc1 | -4.89%
45 | Cc1cnc(NC(=O)c2nn(C)cc2[N+](=O)[O-])s1 | 16.6%
46 | COc1ccccc1C(=O)Nc1nc(-c2ccc(S(=O)(=O)N3CCOCC3)cc2)cs1 | -15.5%
47 | O=C(O)c1cccc(N/N=C/c2cccs2)c1 | 4.16%
48 | O=C(N/N=C/c1cc([N+](=O)[O-])ccc1N1CCNCC1)c1ccc([N+](=O)[O-])cc1 | -44.9%
49 | Cc1cc(C(=O)Nc2ccc([N+](=O)[O-])cn2)cs1 | 7.3%
50 | O=C(O)c1cccc(N/N=C/c2ccc(OC(F)(F)F)cc2)c1 | 3.69%
51 | c1cnc(SCCOc2ccc3c(c2)CCC3)nc1 | 0.3%
52 | Cn1nnnc1Sc1ncnc2scc(-c3cccc(F)c3)c12 | -8.39%

Row | Compound | activity change, negative = inhibition
53 | CC1CCCCC1NC(=O)/C(C#N)=C/c1ccccc1F (configuration not stated) | -36.7%
54 | COc1cccc(NC(=O)c2cnn(-c3ccccc3)c2C)c1 | -7.95%
55 | CCOc1ccc(-c2noc(CCC(=O)O)n2)cc1 | 6.15%
56 | CCOc1ccc(NC(=O)c2ccc3snnc3c2)cc1 | -0.985%
57 | Cc1nc(NC(=O)/C=C/c2ccccc2)n[nH]1 | -19.5%
58 | O=C(Nc1ccc(Cl)cc1)OCc1ccccn1 | -5.39%
59 | COc1ccc(C(=O)Nc2ccc3ccccc3c2)cc1OC | -2.8%
60 | O=C(Nc1ccc2ncccc2c1)c1ccccc1Br | 4.58%
61 | O=C(Nc1ccc(N2CCOCC2)cc1)c1cnsn1 | -6.28%
62 | O=C(CCCCl)NC(=S)Nc1ccc(N2CCOCC2)cc1 | -1.17%
63 | O=C(Nc1ccc2c(c1)OCCO2)c1coc2ccccc2c1=O | 0.549%
64 | Brc1cccc(/C=N/Nc2nn[nH]n2)c1 | -7.17%
65 | CCN(CC)CC(=O)Nc1scc2c1c(=O)oc1ccccc12 | 10.3%
66 | Cc1ccc(Nc2nnc(-c3ccccc3N)o2)cc1C | 6.17%
67 | C=CCOc1ccc(/C=C/C(C)=N\O)cc1 | -2.54%
68 | O=C(c1cc2ccccc2oc1=O)N(Cc1ccccc1)C1CCS(=O)(=O)C1 (configuration not stated) | 3.46%
69 | COc1ccc(C(=O)NCC(=O)c2ccccc2)cc1 | -1.09%
70 | NCCN1C(=O)S/C(=C\c2ccc3c(c2)OCO3)C1=O | -23.1%
71 | CC(C)S(=O)(=O)c1csc(C(=O)Nc2ccc(F)cc2)c1N | -5.06%
72 | O=C(NCc1ccc2c(c1)OCO2)c1cc(=O)[nH]c2ccccc12 | 3.43%
73 | CN(C)c1ccc(NC(=S)c2ccccn2)cc1 | -23.9%
74 | N/C(=N\OC(=O)c1ccc(Cl)cc1Cl)c1ccncc1 | 1.53%
75 | Cc1ccc(-n2nnnc2Sc2nc([N+](=O)[O-])nn2C)c(C)c1 | -5.23%
76 | Cc1ccc(-n2cc(CNCCCn3cccn3)c(-c3cccc(C)c3)n2)cc1 | -48%
77 | C=C1C(=O)O[C@@]23[C@H]1CC[C@@H](C)[C@@H]2CC[C@@]1(C)O[C@@H]31 | 5.34%
